Test system: murine 3T3 fibroblasts
Assay: primary screen, percent viability or growth; higher = less effect of the substance
Method: Similarly, for measuring the cytotoxicity concentration (CC50) for 3T3 fibroblast cells, cultures were incubated with drugs for 72 hours and developed using Alamar Blue (Alamar Biosciences Inc, Sacramento, CA) as previously described.

Row | SMILES | Mammalian (3T3) cell % growth at 10 uM
1 | CN1CCc2c(c3ccccc3n2Cc2ccccc2)C1.O=S(=O)(O)c1cccc2c(S(=O)(=O)O)cccc12 | 100%
2 | COc1ccc(Cc2nccc3cc(OC)c(OC)cc23)cc1OC.Cl | 93.1%
3 | C#C[C@]1(O)CC[C@H]2[C@@H]3CCC4=Cc5oncc5C[C@]4(C)[C@H]3CC[C@@]21C | 90.2%
4 | COc1cc(O)c2c(=O)cc(-c3ccc(OC)c(-c4c(O)cc(O)c5c(=O)cc(-c6ccc([O-])cc6)oc45)c3)oc2c1.[K+] | 4.2%
5 | CC(=O)Oc1cc2c(c(C)c1OC(C)=O)CC=C1C2(C)CCC2(C)C3CC(C)(C(=O)O)CCC3(C)CCC12C (stereo not drawn) | 0.6%
6 | C=C1CC[C@@H]2C(CC2(C)C)C(=O)CC[C@H]1O (stereo partly drawn) | 2.6%
7 | COc1cc2ccc(=O)oc2c(O)c1O | 100%
8 | C=C(C)[C@@H]1CC[C@]2(CO)CC[C@]3(C)[C@H](CC[C@@H]4[C@@]5(C)CC[C@H](O)C(C)(C)[C@@H]5CC[C@]43C)[C@@H]12 | 100%
9 | CC(=O)Oc1ccc(/C=C/c2cc(OC(C)=O)cc(OC(C)=O)c2)cc1 | 31.6%
10 | CCN(CCCCOC(=O)c1ccc(OC)c(OC)c1)C(C)Cc1ccc(OC)cc1 (stereo not drawn) | 92.3%
11 | CO[C@H]1C[C@H](O[C@H]2[C@H](C)[C@@H](O[C@@H]3O[C@H](C)C[C@H](N(C)C)[C@H]3O)[C@@H](C)C[C@@]3(CO3)C(=O)[C@H](C)[C@@H](O)[C@@H](C)[C@@H](C)OC(=O)[C@@H]2C)O[C@@H](C)[C@@H]1O.O=P(O)(O)O | 100%
12 | O=C1C=CC(=O)c2c(O)cccc21 | 66.4%
13 | COc1cccc(O)c1O | 1.2%
14 | CCOc1ccc(Cc2nccc3cc(OCC)c(OCC)cc23)cc1OCC | 95.1%
15 | CCC1(O)CC(OC2CC(N(C)C)C(O)C(C)O2)c2c(cc3c(c2O)C(=O)c2c(O)ccc(O)c2C3=O)C1C(=O)OC (stereo not drawn) | 0.8%
16 | CC(=O)N1CCN(c2ccc(OC[C@H]3CO[C@](Cn4ccnc4)(c4ccc(Cl)cc4Cl)O3)cc2)CC1 | 100%
17 | COC(=O)c1cc(O)c(=O)c2c(O)c(O)ccc2c1 | 92.2%

Row | SMILES | Mammalian (3T3) cell % growth at 10 uM
18 | C[C@@H]1[C@H](O)[C@@H](C)/C=C/C=C/C=C/C=C/C=C/C=C/C=C/[C@H](O[C@@H]2O[C@H](C)[C@@H](O)[C@H](N)[C@@H]2O)C[C@@H]2O[C@](O)(C[C@@H](O)C[C@@H](O)[C@H](O)CC[C@@H](O)C[C@@H](O)CC(=O)O[C@H]1C)C[C@H](O)[C@H]2C(=O)O | 89.7%
19 | Cc1cc(/C=C/c2ccc3cc(N(C)C)ccc3[n+]2C)c(C)n1-c1ccccc1.O=C([O-])c1cc2ccccc2c(Cc2c(O)c(C(=O)O)cc3ccccc23)c1O | 50%
20 | CCCCCCc1ccc(O)cc1O.Nc1c2ccccc2nc2ccccc12 | 53.7%
21 | CC(=O)O[C@]1(C(C)=O)CC[C@H]2[C@@H]3C=C(Cl)C4=CC(=O)CC[C@]4(C)[C@H]3CC[C@@]21C | 97.4%
22 | O=c1cc(-c2ccccc2)oc2c(O)c(O)ccc12 | 72.6%
23 | COc1ccc(CCN2CCC(Nc3nc4ccccc4n3Cc3ccc(F)cc3)CC2)cc1 | 100%
24 | CNCCC=C1c2ccccc2CCc2ccccc21 | 100%
25 | O=c1c(-c2ccc(O)cc2)coc2cc(O)cc(O)c12 | 100%
26 | CC(C)=CCc1c2c(c3occ(-c4ccc(O)cc4)c(=O)c3c1O)C=CC(C)(C)O2 | 30.6%
27 | CC(C)CCC[C@@H](C)[C@H]1CC[C@H]2[C@@H]3C(=O)C=C4C[C@@H](O)CC[C@]4(C)[C@H]3CC[C@]12C | 68.5%
28 | COC(=O)C1=C(C)NC(C)=C(C(=O)OC)C1c1ccccc1[N+](=O)[O-] | 1.7%
29 | C=CC(C1=CC(=O)C(OC)=CC1=O)c1ccc(O)cc1 (stereo not drawn) | 94.8%
30 | CC(Cc1cccc(C(F)(F)F)c1)NCCOC(=O)c1ccccc1 (stereo not drawn) | 96.6%
31 | CC(=O)OC1c2c(ccc3ccc(=O)oc23)OC(C)(C)C1OC(=O)CC(C)C (stereo not drawn) | 81.2%
32 | O=C(O)CC[N+](=O)[O-] | 88.6%
33 | NS(=O)(=O)c1cc(C(=O)O)c(NCc2ccco2)cc1Cl | 79.1%

Source: publication PMC4102417
